Compounds with a hit are over-represented: about 21% of the library has one in this group of screens.
Shiga toxin inh: inhibitors of Shiga toxin in Vero cells; inhibition, % at 38.7 µM; 9.2% of 290,000 active; AID 2315; Vero cells, Shiga toxin protein synthesis inhibition reporter; in the data active = inhibition mostly above about 28%, no sharp cut-off; inactive = mostly below about 43%; also: 0% is about no effect
Pf growth 96h: P. falciparum growth inhibition at 96 hour, primary screen for plastid delayed-death inhibitors. P. falciparum luciferase reporter growth, 96 h. Potency, µM (top dose mostly 28.7 µM), without a hit: at the highest dose activity change, negative = inhibition, hits mostly inhibitors. 6.9% of 320,000 active; also: potency is read from the fitted curve at half-maximal effect; % is scaled to controls: 0 for no effect and ±100 for the full control effect
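Parasite growth measured via integrated firefly luciferase reporter in P. falciparum. Infected erythrocytes at 2% hematocrit, 0.05% parasitemia final were treated 96 hours at 37 C under 5% CO2, and luminescence was read.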
HCMV inh: human cytomegalovirus inhibition; HFF cells, HCMV-luciferase reporter, 72 h; active compounds read low; activity change, negative = inhibition, % at 57.5 µM; 4.5% of 410,000 active; in the data active = activity change below about -60%; inconclusive = no clear call, values can overlap the other calls; inactive = above about -39%; also: % is scaled to controls: 0 for no effect and ±100 for the full control effect
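Steps: HFFs plated, 16 h 37C; compounds added; HCMV-luciferase added to MOI 1 PFU/cell; 72 h 37C; OneGlo reagent, 5 min room temperature; luminescence read, normalized to controls.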
HCV inhibitor: blocks hepatitis C virus; Huh7.5.1 HCVcc-Cre infection, luciferase reporter, 44 h; Potency, µM (series often up to 41.8 µM), inactives show at the highest dose activity change, negative = inhibition, usual class: inhibitors; 3.4% of 340,000 active; also: potency is read from the fitted curve at half-maximal effect; % is scaled to controls: 0 for no effect and ±100 for the full control effect
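Infectious HCVcc-Cre (~0.5 moi) was added to cells just after compound, with cells seeded 4 h earlier at 1,000 per well. Luciferase activity after 44 h culture reported infection; substrate was incubated 15 min at room temperature before reading.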
Pf growth 48h: P. falciparum growth inhibition at 48 hours (one generation); P. falciparum luciferase growth in erythrocytes, 48 h; Potency, µM (top dose mostly 28.7 µM), inactives show top-dose activity change, negative = inhibition, usual class: inhibitors; 5.9% of 310,000 active; AID 504832; also: potency is read from the fitted curve at half-maximal effect; % is scaled to controls: 0 for no effect and ±100 for the full control effect
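Firefly luciferase activity from engineered P. falciparum reports growth; inhibitors lower the luminescent signal. Cultures contained 2% hematocrit erythrocytes at 0.1% final parasitemia.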
CHX counter: affects cycloheximide protein synthesis inhibition readout, counter-screen; cell reporter, cycloheximide protein synthesis inhibition counterscreen; max response, %; 12% of 300,000 active; AID 2314; in the data active = max response mostly above about 13%, no sharp cut-off; inactive = mostly below about 14%; also: read at 38.3 µM for the half of the compounds with a filed dose; 0% is about no effect
* = called active by the depositor; u = inconclusive; x = not tested or not shown; ! = repeats disagree. Unless noted, calls follow the shape of the dose curve; as a rule, active = well fitted inhibition curve with a large enough effect; inconclusive = small, poorly fitted or top-dose-only effect, or another doubt; inactive = no such curve, though single readings can be large or run the other way.

SMILES	Shiga toxin inh	Pf growth 96h	HCMV inh	HCV inhibitor	Pf growth 48h	CHX counter
O=C(Nc1ccc(F)cc1)c1nc[nH]c1C(=O)Nc1ccc([N+](=O)[O-])cc1	-2.8	235.3%	-60.8*	6.1%	4.5%	-2.8
COC(=O)[C@H]1[C@H](CO)[C@H]2Cn3c(ccc(Br)c3=O)[C@H]2N1Cc1ccc2c(c1)OCO2	x	x	10.3	x	x	x
Cc1nn(C)c(C)c1CCC(=O)NC1CC(C)(C)Cc2c1cnn2-c1ccccc1 (stereo not given)	-8.8	u	-68.7*	-4.2%	12.8%	0.8
COCCCNC(=O)Cn1c(=O)n(-c2cccc(C)c2)c(=O)c2c3c(sc21)CN(C(C)=O)CC3	x	x	3.2	x	x	x
CCOc1ccccc1NC(=O)Cn1cc(C(=O)c2cccc(OC)c2)c(=O)c2ccc(C)nc21	x	x	-35.1	x	x	x
Nc1ccc(C(=O)OCc2nc3c(ccc4ccccc43)[nH]2)cc1	80.1*	-2.4%	-34.7	u	324.2%	24.6*
O=C(c1cc(-c2cccs2)nn1-c1ccccc1)N1CCN(S(=O)(=O)c2ccccc2)CC1	x	4.15µM*	-28.8	u	10.4µM*	x
CC(Sc1nnc(-c2ccc(Cl)cc2)n1N)C(=O)NCC1CCCO1 (stereo not given)	x	6.6%	-24.9	0.2%	5.5%	x
CC1(C(=O)Nc2cccc(OC(F)(F)F)c2)Cc2c(-c3ccc4c(c3)OCO4)ccnc2O1 (stereo not given)	x	x	-60.3*	x	x	x
CCC(C)N1C(=O)S/C(=C/c2ccc(N3CCOCC3)cc2C)C1=O (stereo not given)	87.0*	42.0%	24.5	u	42.9%	56.0*
COc1ccc(CNC(=O)CCNC(=O)c2ccco2)cc1OC	x	0.7%	-1.2	-11.8%	33.9%	x
O=C1NC(=O)N(c2ccc3c(c2)OCO3)C(=O)/C1=C\c1ccsc1	17.3	10.4%	-7.1	16.8%	-0.3%	0.3
C/C(=N\NC(=O)Cn1nnc2ccccc21)c1ccco1	1.7	11.9%	-26.1	-1.2%	24.2%	-0.7
COc1ccc(NC(=O)c2cc(-c3ccc(C)cc3)on2)cc1OC	-13.6	5.6%	-5.6	0.6%	5.0%	-0.2
Cc1cc(N2CCN(c3ccccn3)CC2)n2c(nc3ccccc32)c1C#N	52.9	0.8%	-16.1	u	4.65µM*	-3.6
CN[C@@H]1C[C@@H](c2ccc(Cl)c(Cl)c2)c2ccccc21	-10.7	13.5µM*	x	x	15.1µM*	-2.5
COc1ccc(C)cc1NC(=O)CCS(=O)(=O)c1ccc2c(c1)oc(=O)n2C	-2.0	-4.4%	-3.8	-4.9%	4.8%	-12.3
O=C(COc1ccc(C(=S)N2CCOCC2)cc1)Nc1ccccc1C(F)(F)F	18.3	u	-87.1*	u	36.2%	-2.5
Cc1cccnc1NC(=O)c1ccc(NS(=O)(=O)/C=C/c2ccccc2)cc1	x	-0.9%	-16.6	u	u	x
CCCCc1nc2cc(C(=O)NC(C)c3cnn(C)c3)ccc2o1 (stereo not given)	66.4*	64.2%	21.7	-22.5%	155.8%	34.5*
Cc1ccc(SCC(=O)Nc2ccc3oc(-c4cccc(C)c4)nc3c2)cc1	x	x	66.3	x	x	x
O=C1C=C(Nc2ccc(O)cc2)C(=O)c2ccccc21	68.0*	-103.9%	0.0	u	97.9%	44.4*
CCCn1c(CCC(=O)Nc2ccccc2Cc2ccccc2)nc2cc(S(=O)(=O)N3CCOCC3)ccc21	-13.4	2.33µM*	-2.6	u	x	-2.2
Cc1ccc(-c2noc(C3CCCN(C(=O)c4ccccc4Br)C3)n2)cc1 (stereo not given)	53.4*	u	u	10µM*	-0.1%	27.1*
C(=N\Nc1ccc2nncn2n1)/c1ccccn1	13.2	9.28µM*	-87.4*	-69.4%	-74.5%	6.5
Cc1ccc(-c2nnc(SCc3ccccc3F)o2)cc1	63.3*	131.4%	79.2	u	123.0%	44.0*
Cc1ccc2nc(-c3ccc(SCC(=O)N4CCc5ccccc54)nc3)[nH]c2c1	120.9*	11.9%	36.6	u	u	56.4*
COc1cc(C(=O)NCC(c2ccc(F)cc2)N2CCOCC2)ccc1OCc1ccccc1Cl (stereo not given)	x	9.28µM*	-21.0	u	5.22µM*	x

High-throughput results (PubChem)
